The entries come from a sample that favours hits as a whole.
IL-1B inflam inh: qHTS for Inhibitors of Inflammasome Signaling: IL-1-beta AlphaLISA Primary Screen | THP-1 LPS/ATP IL-1B secretion, AlphaLISA, 16 h; active compounds read low | actives 4.7% (n = 360,000) | activity change, % at 57.5 µM | AID 743279, 2014; in the data active = activity change below about -50%; inconclusive = mostly about -30% to -49%
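THP-1 cells pretreated 1 hr with compounds (up to 57.5 uM final), then stimulated with LPS (250 ng/mL final) plus ATP (1.25 mM final); secreted IL-1B measured by AlphaLISA after 16 hr, decreased signal indicating inhibition.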
DT40 TDP1 CPT: qHTS for Inhibitors of human tyrosyl-DNA phosphodiesterase 1 (TDP1): qHTS in cells in presence of CPT. actives 12% (n = 420,000). chicken DT40 Tdp1-/-;hTDP1 cells + 20 nM CPT, ATP luminescence, 48 h. Potency, µM (highest dose often 46.2 µM), inactives show at the top dose activity change, negative = growth inhibition, hits mostly inhibitors. AID 686979, 2013; also: potency is read from the fitted curve at half-maximal effect; nearly all actives have a fitted effect of over 55% in size
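Chicken DT40 Tdp1-/- cells stably complemented with human TDP1 were seeded at 400 cells/well in medium containing 20 nM camptothecin, exposed to pin-transferred compounds, and grown at 37 °C for at least 48 hr. Viability was read as ATP luminescence.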
HT1080-NT tox: qHTS for induction of synthetic lethality in tumor cells producing 2HG: qHTS for the HT-1080-NT fibrosarcoma cell line. HT-1080-NT fibrosarcoma viability, CellTiter-Glo ATP luminescence, 48 h. Potency, µM (top dose mostly 46.1 µM), without a hit: at the top dose activity, negative = less viability, actives largely listed as cytotoxic. actives 1.6% (n = 360,000);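 also: NT is the 2HG producing partner of a matched IDH1 knockdown line; potency is read from the fitted curve at half-maximal effect; 0% = DMSO-treated cells and -100% = media-only wells without cells; nearly all actives have a fitted effect of over 55% in size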
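Toxicity toward the 2HG-producing NT line was scored as %Activity, normalised to DMSO and no-cell wells, from CellTiter-Glo luminescence after 48 hours' treatment.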
TDP1 cell noCPT: qHTS for Inhibitors of human tyrosyl-DNA phosphodiesterase 1 (TDP1): qHTS in cells in absence of CPT; actives 15% (n = 420,000); AID 686978, 2013; Potency, µM (highest dose often 46.2 µM), inactives show at the highest dose activity change, negative = growth inhibition, most hits filed as inhibitors; DT40 Tdp1-/- hTDP1 cells, no CPT, ATP luminescence, 48 h; also: potency is read from the fitted curve at half-maximal effect; nearly all actives have a fitted effect of over 55% in size
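A cellular qHTS used chicken DT40 cells lacking endogenous Tdp1 but carrying stably transfected human TDP1. Compounds were applied without camptothecin, and cell growth kinetics were judged by ATP-dependent luminescence after ≥48 hr.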
HT1080 IDH1KD tx: qHTS for induction of synthetic lethality in tumor cells producing 2HG: qHTS for the HT-1080-IDH1KD cell line | actives 2% (n = 360,000) | Potency, µM (series often up to 46.1 µM), for inactives: top-dose activity, negative = toxicity, actives largely listed as cytotoxic | HT-1080 IDH1 knockdown viability, ATP luminescence, 48 h | AID 686971, 2013;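 also: potency is read from the fitted curve at half-maximal effect; 0% = DMSO wells and -100% = cell-free medium wells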
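CellTiter-Glo luminescence after 48 h compound exposure at 37 degrees C of IDH1-knockdown HT-1080 cells in 5% FBS RPMI. %Activity scaled between DMSO wells and cell-free media wells, with curves fitted and assigned curve classes.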
ALOX12 inh: Primary qHTS assay for inhibitors of human arachidonate 12S-lipoxygenase (ALOX12): Round 2; actives 1.1% (n = 580,000); Potency, µM (series often up to 108 µM), without a hit: at the top dose activity change, negative = inhibition, most hits filed as inhibitors; AID 1671190, 2021; purified 12hLO, xylenol orange hydroperoxide absorbance; Polyunsaturated fatty acid lipoxygenase ALOX12 (Homo sapiens), P18054; also: potency is read from the fitted curve at half-maximal effect
Target sequence (P18054 whole entry, looked up): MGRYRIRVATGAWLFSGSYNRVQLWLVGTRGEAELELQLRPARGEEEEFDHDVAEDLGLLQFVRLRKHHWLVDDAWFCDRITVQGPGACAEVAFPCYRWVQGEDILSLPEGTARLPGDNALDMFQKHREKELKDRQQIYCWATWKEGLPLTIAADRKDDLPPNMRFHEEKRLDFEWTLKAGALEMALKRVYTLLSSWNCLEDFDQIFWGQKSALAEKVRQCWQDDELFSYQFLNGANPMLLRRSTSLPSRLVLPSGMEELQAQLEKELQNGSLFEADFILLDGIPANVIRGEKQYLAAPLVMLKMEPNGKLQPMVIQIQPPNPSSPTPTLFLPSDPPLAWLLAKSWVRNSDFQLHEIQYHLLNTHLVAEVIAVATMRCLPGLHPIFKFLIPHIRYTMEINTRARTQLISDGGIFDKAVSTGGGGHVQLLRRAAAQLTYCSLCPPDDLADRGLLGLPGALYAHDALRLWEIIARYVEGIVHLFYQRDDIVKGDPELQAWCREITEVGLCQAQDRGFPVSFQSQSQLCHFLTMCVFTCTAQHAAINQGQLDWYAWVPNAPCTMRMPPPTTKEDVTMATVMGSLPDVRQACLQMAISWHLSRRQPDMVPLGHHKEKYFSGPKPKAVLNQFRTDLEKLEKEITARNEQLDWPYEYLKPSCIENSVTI
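Hydroperoxide product was detected by ferrous iron/xylenol orange as the 573 to 405 nm absorbance ratio. Arachidonic acid at 40 uM (final) was turned over for 30 min at room temperature by 150 nM human 12hLO, pH 7.0 Hepes buffer, after 15 min compound preincubation.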
Active calls of the source: *; i = inactive; ? = inconclusive; / = no result given; [ ] = remark or other dose. Unless noted, calls follow the shape of the dose curve; as a rule, active = well fitted curve in the direction sought with a large enough effect; inconclusive = small, poorly fitted or top-dose-only effect, or another doubt; inactive = no such curve, though single readings can be large; an effect the other way counts as inactive or inconclusive. Unless noted, % is scaled to controls: 0 for no effect and ±100 for the full control effect.

SMILES	IL-1B inflam inh	DT40 TDP1 CPT	HT1080-NT tox	TDP1 cell noCPT	HT1080 IDH1KD tx	ALOX12 inh
COc1ccc(NC(=O)CC2Sc3ccccc3NC2=O)cc1 (stereo unspecified)	/	/	/	/	/	-29.2%
Cc1ccc(NC(=O)C2CCCN(C(=O)Cc3cccc4ccccc34)C2)c(Cl)c1 (stereo unspecified)	/	/	/	/	/	-29.8%
COc1cccc(CNC(=O)Cc2ccc(-c3ccccc3)cc2)c1	21.9	?	?	20.6µM*	18.4µM*	21.6%
CCCC1c2nccn2CCCN1C(=O)CCc1c(C)noc1C (stereo unspecified)	/	/	/	/	/	14.8%
CNc1oc(-c2ccccc2F)nc1S(=O)(=O)c1ccc(C)cc1	-6.8	-2.8%	-0.5%	-17.8%	2.2%	423.4%
CCOCCCn1c(SCC(=O)Nc2ccccc2OC)nc2ccccc2c1=O	-0.9	?	-1.3%	16.4µM*	-4.4%	13.0%
COc1ccc(N2CCN(Cc3cc(=O)oc4cc5c(cc34)CCCC5)CC2)cc1	-0.1	20.6µM*	-18.0%	13µM*	6.8%	0.0%
COC(=O)c1sc2nc(-c3ccco3)ccc2c1N	9.4	-16.2%	11.5%	?	7.9%	?
COc1ccccc1NC(=O)CSc1nnc(CC(=O)Nc2ccccc2)n1C	-50.2*	-29.7%	4.4%	-8.0%	9.1%	0.0%
COc1ccc(C2c3ccc(O)cc3Oc3ncn(Cc4ccco4)c(=N)c32)cc1 (stereo unspecified)	?	11.6µM*	-5.5%	20.6µM*	-1.6%	-11.7%
Cc1ccccc1C(=O)N1CCC(C(=O)Nc2ccc(C(C)C)cc2)CC1	42.1	7.31µM*	0.0%	5.17µM*	-12.7%	1.9%
CCOC(=O)c1[nH]c2ccccc2c1NC(=O)c1ccc(OCC)cc1	/	-7.9%	/	0.8%	/	-8.4%
O=C(NCCc1nc2ccccc2n1Cc1ccc(Cl)cc1Cl)c1ccco1	/	1.84µM*	/	1.84µM*	/	-23.3%
Cc1[nH]nc(C(F)(F)F)c1N=NN1CCOCC1	-10.4	2.59µM*	?	3.26µM*	?	-23.2%
CCN(CC)c1ccc(/C=C(\C#N)C(=O)NCc2ccccc2)cc1	?	-2.7%	-1.0%	?	-16.0%	/
COc1ccc(/C=C/c2nn3c(-c4ccccc4OC)nnc3s2)cc1	/	/	/	/	/	16.6%
O=C(C(=Cc1ccccc1)c1ccccc1)c1ccccc1	?	?	-15.9%	?	-13.7%	0.2%
CC1(C)CC(Nc2ccc(C(F)(F)F)cc2[N+](=O)[O-])CC(C)(C)N1	-51.7*	-21.4%	-23.5%	?	?	-18.8%
O=C(NC1CCCC1)c1cc2nc(-c3ccco3)cc(C(F)(F)F)n2n1	-4.3	?	3.8%	?	0.2%	-17.8%
CCOC(=O)N1CCN(C(=O)c2ccc3c(c2)N(Cc2ccccc2)CCS3)CC1	7.2	?	2.8%	25.9µM*	0.6%	-1.3%
CCC1CCCCN1S(=O)(=O)c1ccc(NC(=O)c2nc(S(C)(=O)=O)ncc2Cl)cc1 (stereo unspecified)	-100.6*	1.46µM*	4.61µM*	2.59µM*	3.26µM*	?
O=c1[nH]c2ccccc2nc1/C=C(\O)C(F)F	4.3	-8.6%	7.8%	-12.0%	13.5%	-3.7%
Cc1onc(-c2ccccc2)c1-c1nnc(CSc2nnnn2C(C)(C)C)o1	/	/	/	/	/	17.5%
COc1ccc(OC)c(CCNC(=O)c2ccc(CS(=O)(=O)c3ccc(Br)cc3)o2)c1	-11.7	20.6µM*	-3.3%	?	0.6%	0.0%
CCN1C(=O)[C@H]2[C@@H](c3ccc(C(F)(F)F)cc3)N[C@]3(CCCN(Cc4ccccc4)C3=O)[C@H]2C1=O	-20.1	20.6µM*	-9.5%	16.4µM*	-3.2%	-23.9%
SMILES	IL-1B inflam inh	DT40 TDP1 CPT	HT1080-NT tox	TDP1 cell noCPT	HT1080 IDH1KD tx	ALOX12 inh
O=C(C1=C[C@@H](c2csc3ccccc23)C[C@@H](OCc2ccc(CO)cc2)O1)N1CCN(Cc2ccc3c(c2)OCO3)CC1	?	?	-21.3%	?	?	?
CN(Cc1ccccc1)C(=O)c1ccc(Nc2nc(C(N)Cc3ccccc3)cs2)nc1 (stereo unspecified)	-8.9	14.6µM*	?	13µM*	20.6µM*	3.9%
COc1ccc(-c2cn[nH]c2-c2ccc(OCc3ccc([N+](=O)[O-])cc3)cc2O)cc1OC	?	?	-22.0%	20.6µM*	-23.6%	10.2%
C/C=C/c1ccc(Oc2nnnn2-c2ccc(C(N)=O)cc2)c(OC)c1	8.9	14.6µM*	-3.3%	20.6µM*	-12.4%	-14.2%
O=C1C(c2ccncc2)=C(O)c2ccccc21	-10.6	?	-2.9%	18.4µM*	-8.1%	0.0%
COc1ccc(C)c2sc(N3CCN(C(=O)c4cccc(F)c4)CC3)nc12	/	-17.5%	/	-25.2%	/	-17.1%
Cc1ccc(S(=O)(=O)N2CCN(C(=O)CSC(=S)N3CCCC3)CC2)c(C)c1	5.5	5.17µM*	-6.6%	3.26µM*	0.3%	0.5%
Cc1cccc(N2CCN(C(=O)c3cc4ccc(F)cc4nc3C)CC2)c1	/	/	/	/	/	4.4%
CN1C(=O)C(CC(=O)NCCc2nc(-c3cccnc3)n[nH]2)N(C)C1=O (stereo unspecified)	/	/	/	/	/	23.7%
CCOC(=O)N1CCN(Cc2nc3cc(NC(=O)c4cccs4)ccc3n2C)CC1	i	?	-24.5%	-28.4%	-10.1%	15.4%
Cc1onc(-c2ccccc2Cl)c1C(=O)Nc1ccc(S(=O)(=O)N2CCCC2)cc1	-15.8	?	-12.6%	?	-5.8%	6.5%
Cc1cccc2sc(N(Cc3cccnc3)C(=O)CCOc3ccccc3)nc12	/	?	/	?	/	-16.7%
Cc1cc(C)c(NC(=O)/C(=C/c2ccccc2)c2ccccc2)c(C)c1	0.0	23.1µM*	-21.4%	20.6µM*	1.8%	-18.5%
O=C(NCCc1ccccn1)C1CC12CCN(C(=O)c1c(F)cccc1Cl)CC2 (stereo unspecified)	/	7.3%[9.04 µM]	/	-5.6%	/	5.6%
CN(C)S(=O)(=O)c1cccc(C(=O)OCC(=O)c2c(N)n(C)c(=O)n(C)c2=O)c1	37.5	11.7%	-1.9%	-3.6%	-12.2%	-9.2%
CC1(C(=O)Nc2cccc(Oc3ccccc3)c2)Cc2c(-c3ccccc3)ccnc2O1 (stereo unspecified)	-24.8	?	?	?	?	-2.8%
Cc1ccc(S(=O)(=O)N2CCCc3cc(NS(=O)(=O)c4cccc(Cl)c4)ccc32)cc1	/	20.6µM*	/	20.6µM*	/	-23.0%
O=S(=O)(Nc1nc2ccccc2nc1NCc1ccc(Cl)cc1)c1ccccc1	/	/	/	/	/	14.7%

Screens: PubChem BioAssay, National Center for Advancing Translational Sciences (NCATS)
